# The full list was thinned out, with the strongest signals kept by preference.
# Assays:
# Test in all cases: glycan array binding signal (z-score within array); higher = stronger binding
# Settings in all cases: glycan notation: IUPAC condensed, linker removed
# [1] = biological target: Fuc(a1-2)Gal(b1-3)GlcNAc(b1-2)Man(a1-3)[Fuc(a1-2)Gal(b1-3)GlcNAc(b1-2)Man(a1-6)]Man(b1-4)GlcNAc(b1-4)[Fuc(a1-6)]GlcNAc
# Outline: (§1)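 The Consortium for Functional Glycomics database supplied 3228 glycan arrays, of which those lacking an available protein sequence were dropped. The binding signal, a within-array Z-score, was averaged across arrays of the same protein sequence and across linkers. Negative scores can be read as non-binding.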
# [2] = biological target: Fuc(a1-2)Gal(b1-3)GlcNAc(b1-3)[Gal(b1-4)GlcNAc(b1-6)]Gal(b1-4)Glc
# Outline: as §1
# [3] = biological target: Fuc(a1-2)Gal(b1-3)[Fuc(a1-4)]GlcNAc
# Outline: as §1
# [4] = biological target: Fuc(a1-2)Gal(b1-3)[Fuc(a1-4)]GlcNAc(b1-2)Man(a1-3)[Fuc(a1-2)Gal(b1-3)[Fuc(a1-4)]GlcNAc(b1-2)Man(a1-3)]Man(b1-4)GlcNAc(b1-4)GlcNAc
# Outline: as §1
# [5] = biological target: Fuc(a1-2)Gal(b1-4)GlcNAc(b1-6)GalNAc
# Outline: as §1
# [6] = biological target: Fuc(a1-2)Gal3S(b1-4)GlcNAc
# Outline: as §1
# [7] = biological target: Fuc(a1-2)[Gal(a1-3)]Gal(b1-3)GalNAc(b1-3)Gal(a1-4)Gal(b1-4)Glc
# Outline: as §1
# [8] = biological target: Fuc(a1-2)[Gal(a1-3)]Gal(b1-3)GlcNAc
# Outline: as §1
# [9] = biological target: Fuc(a1-2)[Gal(a1-3)]Gal(b1-3)GlcNAc(b1-6)GalNAc
# Outline: as §1
# [10] = biological target: Fuc(a1-2)[Gal(a1-3)]Gal(b1-4)[Fuc(a1-3)]GlcNAc(b1-3)GalNAc
# Outline: as §1
# [11] = biological target: Fuc(a1-3)[Gal(b1-4)]GlcNAc(b1-2)Man(a1-3)[Fuc(a1-3)[Gal(b1-4)]GlcNAc(b1-2)Man(a1-6)]Man(b1-4)GlcNAc(b1-4)GlcNAc
# Outline: as §1
# [12] = biological target: Fuc(a1-3)[Gal(b1-4)]GlcNAc(b1-3)Gal(b1-4)[Fuc(a1-3)]GlcNAc
# Outline: as §1
# [13] = biological target: Fuc(a1-3)[Gal(b1-4)]GlcNAc(b1-6)GalNAc
# Outline: as §1
# [14] = biological target: Fuc(a1-3)[Gal(b1-4)]GlcNAc6S
# Outline: as §1
# [15] = biological target: Gal(a1-3)Gal(b1-3)GlcNAc(b1-6)GalNAc
# Outline: as §1
# [16] = biological target: Gal(a1-3)Gal(b1-4)GlcNAc(b1-2)Man(a1-3)[Gal(a1-3)Gal(b1-4)GlcNAc(b1-2)Man(a1-6)]Man(b1-4)GlcNAc(b1-4)GlcNAc
# Outline: as §1
# [17] = biological target: Gal(b1-3)GlcNAc(b1-2)Man(a1-3)[Gal(b1-3)GlcNAc(b1-2)Man(a1-6)]Man(b1-4)GlcNAc(b1-4)GlcNAc
# Outline: as §1
# [18] = biological target: Gal(b1-3)GlcNAc(b1-2)Man(a1-3)[Gal(b1-3)GlcNAc(b1-2)Man(a1-6)]Man(b1-4)GlcNAc(b1-4)[Fuc(a1-6)]GlcNAc
# Outline: as §1
# [19] = biological target: Gal(b1-3)GlcNAc(b1-3)Gal(b1-4)GlcNAc
# Outline: as §1
# [20] = biological target: Gal(b1-3)GlcNAc(b1-3)Gal(b1-4)GlcNAc(b1-2)Man(a1-3)[Gal(b1-3)GlcNAc(b1-3)Gal(b1-4)GlcNAc(b1-2)Man(a1-6)]Man(b1-4)GlcNAc(b1-4)GlcNAc
# Outline: as §1
# [21] = biological target: Gal(b1-3)GlcNAc(b1-6)Gal(b1-4)GlcNAc
# Outline: as §1
# [22] = biological target: Gal(b1-3)GlcNAc(b1-6)[Gal(b1-3)]GalNAc
# Outline: as §1
# [23] = biological target: Gal(b1-3)[Fuc(a1-4)]GlcNAc(b1-6)GalNAc
# Outline: as §1
# [24] = biological target: Gal(b1-4)GlcNAc(b1-3)Gal(b1-3)GalNAc
# Outline: as §1
# [25] = biological target: Gal(b1-4)GlcNAc(b1-3)Gal(b1-4)GlcNAc(b1-2)Man(a1-3)[Gal(b1-4)GlcNAc(b1-3)Gal(b1-4)GlcNAc(b1-2)Man(a1-6)]Man(b1-4)GlcNAc(b1-4)GlcNAc
# Outline: as §1
# [26] = biological target: Gal(b1-4)GlcNAc(b1-3)Gal(b1-4)GlcNAc(b1-2)Man(a1-3)[Gal(b1-4)GlcNAc(b1-3)Gal(b1-4)GlcNAc(b1-2)Man(a1-6)]Man(b1-4)GlcNAc(b1-4)[Fuc(a1-6)]GlcNAc
# Outline: as §1
# [27] = biological target: Gal(b1-4)GlcNAc(b1-3)Gal(b1-4)GlcNAc(b1-3)Gal(b1-4)GlcNAc(b1-2)Man(a1-3)[Gal(b1-4)GlcNAc(b1-3)Gal(b1-4)GlcNAc(b1-3)Gal(b1-4)GlcNAc(b1-2)Man(a1-6)]Man(b1-4)GlcNAc(b1-4)[Fuc(a1-6)]GlcNAc
# Outline: as §1
# [28] = biological target: Gal(b1-4)GlcNAc(b1-3)Gal(b1-4)GlcNAc(b1-3)Gal(b1-4)GlcNAc(b1-3)Gal(b1-4)GlcNAc(b1-3)Gal(b1-4)GlcNAc(b1-2)Man(a1-3)[Gal(b1-4)GlcNAc(b1-3)Gal(b1-4)GlcNAc(b1-3)Gal(b1-4)GlcNAc(b1-3)Gal(b1-4)GlcNAc(b1-3)Gal(b1-4)GlcNAc(b1-2)Man(a1-6)]Man(b1-4)GlcNAc(b1-4)GlcNAc
# Outline: as §1
# [29] = biological target: Gal(b1-4)GlcNAc(b1-3)Gal(b1-4)GlcNAc(b1-6)[Gal(b1-3)]GalNAc
# Outline: as §1
# Gal6S(b1-4)Glc = biological target: Gal6S(b1-4)Glc
# Outline: as §1
# Gal6S(b1-4)GlcNAc6S = biological target: Gal6S(b1-4)GlcNAc6S
# Outline: as §1
# GalNAc(a1-3)GalNAc = biological target: GalNAc(a1-3)GalNAc
# Outline: as §1
# [30] = biological target: GalNAc(b1-4)GlcNAc(b1-3)GalNAc(b1-4)GlcNAc
# Outline: as §1
# GalNAc3S(b1-4)GlcNAc = biological target: GalNAc3S(b1-4)GlcNAc
# Outline: as §1
# [31] = biological target: GlcNAc(a1-4)Gal(b1-4)GlcNAc(b1-3)Gal(b1-4)GlcNAc
# Outline: as §1
# [32] = biological target: GlcNAc(a1-4)Gal(b1-4)GlcNAc(b1-3)Gal(b1-4)[Fuc(a1-3)]GlcNAc(b1-3)Gal(b1-4)[Fuc(a1-3)]GlcNAc
# Outline: as §1
# [33] = biological target: GlcNAc(b1-2)[GlcNAc(b1-4)]Man(a1-3)[GlcNAc(b1-4)][GlcNAc(b1-2)[GlcNAc(b1-6)]Man(a1-6)]Man(b1-4)GlcNAc(b1-4)[Fuc(a1-6)]GlcNAc
# Outline: as §1
# [34] = biological target: GlcNAc(b1-3)Gal(b1-4)GlcNAc(b1-3)Gal(b1-4)GlcNAc(b1-3)Gal(b1-4)GlcNAc(b1-3)Gal(b1-4)GlcNAc(b1-2)Man(a1-3)[GlcNAc(b1-3)Gal(b1-4)GlcNAc(b1-3)Gal(b1-4)GlcNAc(b1-3)Gal(b1-4)GlcNAc(b1-3)Gal(b1-4)GlcNAc(b1-2)Man(a1-6)]Man(b1-4)GlcNAc(b1-4)[Fuc(a1-6)]GlcNAc
# Outline: as §1
# GlcNAc(b1-3)Man = biological target: GlcNAc(b1-3)Man
# Outline: as §1
# Kdn(a2-3)Gal(b1-3)GlcNAc = biological target: Kdn(a2-3)Gal(b1-3)GlcNAc
# Outline: as §1
# [35] = biological target: Kdn(a2-3)Gal(b1-4)[Fuc(a1-3)]GlcNAc
# Outline: as §1
# Kdn(a2-6)Gal(b1-4)GlcNAc = biological target: Kdn(a2-6)Gal(b1-4)GlcNAc
# Outline: as §1
# [36] = biological target: Neu5Ac(a2-3)Gal(b1-3)GalNAc(b1-3)Gal(a1-4)Gal(b1-4)Glc
# Outline: as §1
# [37] = biological target: Neu5Ac(a2-3)Gal(b1-3)GalNAc(b1-4)[Neu5Ac(a2-3)]Gal(b1-4)Glc
# Outline: as §1
# [38] = biological target: Neu5Ac(a2-3)Gal(b1-3)[Fuc(a1-4)]GlcNAc(b1-3)Gal(b1-3)[Fuc(a1-4)]GlcNAc
# Outline: as §1
# [39] = biological target: Neu5Ac(a2-3)Gal(b1-3)[Fuc(a1-4)]GlcNAc(b1-3)Gal(b1-4)[Fuc(a1-3)]GlcNAc
# Outline: as §1
# [40] = biological target: Neu5Ac(a2-3)Gal(b1-4)GlcNAc(b1-3)Gal(b1-4)[Fuc(a1-3)]GlcNAc
# Outline: as §1
# [41] = biological target: Neu5Ac(a2-3)[Neu5Ac(a2-6)]GalNAc
# Outline: as §1
# [42] = biological target: Neu5Ac(a2-6)Gal(b1-4)GlcNAc(b1-2)Man(a1-3)[Neu5Ac(a2-6)Gal(b1-4)GlcNAc(b1-2)Man(a1-6)]Man(b1-4)GlcNAc(b1-4)[Fuc(a1-6)]GlcNAc
# Outline: as §1
# [43] = biological target: Neu5Ac(a2-6)Gal(b1-4)GlcNAc(b1-2)Man(a1-6)[GlcNAc(b1-2)Man(a1-3)]Man(b1-4)GlcNAc(b1-4)GlcNAc
# Outline: as §1
# [44] = biological target: Neu5Ac(a2-8)Neu5Ac(a2-3)Gal(b1-3)GalNAc(b1-4)[Neu5Ac(a2-8)Neu5Ac(a2-3)]Gal(b1-4)Glc
# Outline: as §1
# [45] = biological target: Neu5Ac(a2-8)Neu5Gc(a2-3)Gal(b1-4)GlcNAc
# Outline: as §1
binder,measurement,setting,value
PX9937B-bvu-524-33-524 (Bacteroides vulgatus) (protein) GTAYWKNPDQFTAFNTGLHALLREKSYNFFLLGEPRADIYGDNPIGGEASQGMERLPFNTINKENVGISNYGDMYKIINQINQMIAKTTETTILTEATQNYYLGEAYGMRAYLYFHLLRSWGDVVLYLDYTEGQNLDLSNITKGVSPATEVMEQIKKDIQASENAFGSDYSFKLGRHFWSAAATQMLKGEAYLWSGRQMNGGNSDYTIAKNAFENVKKADVGLVTSSFKDIFSFENKKNKEMIFTIHNGKDEYEMWGGYYRMRLIPAQDKMVKIYCDENGNSFVGTPDAQLNGLTQLQVRREFYFKGFRNNDTRWTTSLKAVYKKDAQGVVSYFGPITYKFQGTMLEGGSTRSFLDDFPIYRYADCLLQLAMAKVLLGEDPTEEINAVRERAYGSKYFNEHKAEIAYPNDNDPEFYTDNKWMKPDNAGALEAILKERLREFMFEGKRWYDIRLLGWDYVHQYSSAEQSRLLWPIDAGTLTNNSALKQTPGYE,glycan array binding signal (z-score),[1],-0.232
same,glycan array binding signal (z-score),[2],-0.284
same,glycan array binding signal (z-score),[3],-0.457
same,glycan array binding signal (z-score),[4],-0.154
same,glycan array binding signal (z-score),[5],-0.136
same,glycan array binding signal (z-score),[6],-0.476
same,glycan array binding signal (z-score),[7],0.046
same,glycan array binding signal (z-score),[8],-0.275
same,glycan array binding signal (z-score),[9],-0.124
same,glycan array binding signal (z-score),[10],-0.416
same,glycan array binding signal (z-score),[11],1.23
same,glycan array binding signal (z-score),[12],-0.277
same,glycan array binding signal (z-score),[13],2.69
same,glycan array binding signal (z-score),[14],0.219
same,glycan array binding signal (z-score),[15],6.13
same,glycan array binding signal (z-score),[16],2.91
same,glycan array binding signal (z-score),[17],-0.057
same,glycan array binding signal (z-score),[18],0.088
same,glycan array binding signal (z-score),[19],-0.228
same,glycan array binding signal (z-score),[20],12.8
same,glycan array binding signal (z-score),[21],-0.085
same,glycan array binding signal (z-score),[22],7.68
same,glycan array binding signal (z-score),[23],-0.019
same,glycan array binding signal (z-score),[24],-0.08
same,glycan array binding signal (z-score),[25],2.05
same,glycan array binding signal (z-score),[26],1.48
same,glycan array binding signal (z-score),[27],2.54
same,glycan array binding signal (z-score),[28],8.61
same,glycan array binding signal (z-score),[29],3.08
same,glycan array binding signal (z-score),Gal6S(b1-4)Glc,-0.101
same,glycan array binding signal (z-score),Gal6S(b1-4)GlcNAc6S,-0.297
same,glycan array binding signal (z-score),GalNAc(a1-3)GalNAc,-0.035
same,glycan array binding signal (z-score),[30],-0.144
same,glycan array binding signal (z-score),GalNAc3S(b1-4)GlcNAc,-0.324
same,glycan array binding signal (z-score),[31],-0.254
same,glycan array binding signal (z-score),[32],0.453
same,glycan array binding signal (z-score),[33],-0.459
same,glycan array binding signal (z-score),[34],5.78
same,glycan array binding signal (z-score),GlcNAc(b1-3)Man,0.006
same,glycan array binding signal (z-score),Kdn(a2-3)Gal(b1-3)GlcNAc,-0.588
same,glycan array binding signal (z-score),[35],-0.28
same,glycan array binding signal (z-score),Kdn(a2-6)Gal(b1-4)GlcNAc,-0.409
same,glycan array binding signal (z-score),[36],-0.124
same,glycan array binding signal (z-score),[37],0.323
same,glycan array binding signal (z-score),[38],-0.529
same,glycan array binding signal (z-score),[39],-0.189
same,glycan array binding signal (z-score),[40],0.162
same,glycan array binding signal (z-score),[41],-0.279
same,glycan array binding signal (z-score),[42],0.782
same,glycan array binding signal (z-score),[43],0.042
same,glycan array binding signal (z-score),[44],-0.231
same,glycan array binding signal (z-score),[45],5.74

# Reference: the supplement of paper PMC8728848
